The values below come from PubChem BioAssay AID720565 (National Center for Advancing Translational Sciences (NCATS), 2013).

The structures appear in SMILES notation. Several values for one entry are separate records, joined by “and”; a condition that tells them apart may be missing. Equal values may be shown once. Records with an inconclusive call do not appear. Unmarked numbers belong to inactive results. Activity calls are given as the source filed them. The call rests on the fitted dose curve; in most records, active means well fitted activation curve with a large enough effect; inconclusive means small, poorly fitted or top-dose-only effect; inactive means no such curve, though single readings can be large or run the other way.
Potency means the concentration at half of the fitted maximal effect.

The assay can be described thus: qHTS for small molecules that induce genotoxicity in ELG1 expressing cells: Confirmatory Assay for Cherry-picked Compounds. Further: nearly all actives have a fitted effect of over 35% in size. On activation: % of control where 0% means no effect. The settings on record: ELG1-luciferase reporter cells, luminescence, 16 h; series mostly up to 46.1 µM; activation: at the top concentration. An excerpt: Cancer cells divide rapidly compared to normal cells in the body. During cell division, cancer cells need to duplicate their genome by DNA replication. The failure of genome duplication leads to cancer cells' death. Therefore, inhibitors of DNA replication could specifically kill cancer cells. Based on this concept, many chemotherapeutic agents were developed and have been used to treat cancer patients. However, there are a limited number of agents available in the clinical setting, and some of those that do exist have low efficacy and severe side effects. Therefore, if we can find the compounds that effectively block DNA replication either by directly damaging DNA or by inhibiting other cellular mechanisms, the options for cancer treatment will be broadened. We developed a quantitative high-throughput ELG1-luciferase reporter gene assay. Since the level of human ELG1 protein is enhanced in response to genetic stresses, increases in luciferase activity can be used to identify compounds that cause genetic stress. The data herein is the result of the confirmation assay against the cherry picked compounds selected from the primary qHTS (AID 504466). Activation is the desired outcome for this assay. NIH Chemical Genomics Center [NCGC] NIH Molecular Libraries Probe Centers Network [MLPCN] MLPCN Grant: MH092164 Assay Provider: Kyungjae Myung, National Human Genome Research Institute, NIH
For genotoxicity screening, 2,000 cells/ well (5 uL volume) were dispensed into white, solid-bottom 1536-well plates using a solenoid-based dispenser. Following transfer of 23 nL compound or DMSO vehicle by a pin tool, the plates were incubated 16 hr at 37 C, 5% CO2. Five microliter of ONE-Glo reagent (Promega) was then added to each plate. The assay plates were incubated for 30 min at room temperature followed by quantification of the luciferase activity using the PerkinElmer ViewLux CCD-based plate reader.
As to `Cc1cc(C(=O)COC(=O)c2cccnc2Cl)c(C)n1C`, the Potency was 0.706 µM (active). Turning to `Cc1ccc2nc(-c3ccc(C)c(NC(=O)COc4ccc(Br)cc4)c3)oc2c1`, the Potency is 2.5 µM (active). As to `CSc1ccc(C(=O)c2[nH]c(=O)[nH]c2C)cc1`, the Potency is 31.5 µM (active).

Consider `CCOC(=O)c1c(C)[nH]c(C(=O)NNC(=O)c2ccccc2F)c1C`, for which the Potency is 12.5 µM (active).

In the case of `CC(=O)c1cc2c(cc1NC(=O)CSc1nc3ccccc3o1)OCO2`, the “activation” value is 22%. With `Cc1ccc(NC(=O)c2ccc(OC(=O)c3cc4ccccc4o3)cc2)cc1`, the Potency is 8.89 µM (active). As to `O=C(CCN1C(=O)NC2(CCCC2)C1=O)Nc1ccc(-c2nc3ccccc3s2)cc1`, the Potency was 0.706 µM (active). On to `CC1CCC(NC(=O)CN2C(=O)NC(C)(C)C2=O)CC1` (stereo not given), for which the “activation” value is 24.4%. `COc1cccc(CNC(=O)C2CCCN(c3nn4c(=O)cc(C)nc4s3)C2)c1` (stereo not given): the “activation” value is -15.2%. In the case of `Cn1cccc1C(=O)OCC(=O)c1c[nH]c2ccccc12`, the Potency is 5.6 µM (active). Still for that read-out and setting: as for `Nc1ccccc1NC(=O)c1ccc(CNC(=O)OCc2cccnc2)cc1`, the figure is 2.81 µM (active). Take `Cc1sc(NC(=O)c2ccco2)c(C(c2cccnc2)N2CCN(c3ccc(F)cc3)CC2)c1C` (stereo not given): the “activation” value was -16.3%.

Take `COc1cccc2c1C(=O)/C(=C\c1ccc(N(C)C)cc1)C2`: the Potency was 3.15 µM (active).

For `O=C(CSc1nc2ccccc2o1)Nc1ccccc1N1CCCCCC1`, the “activation” value was -14.9%. As to `NC(=O)C1CCN(c2cc(-c3ccc4c(c3)OCCCO4)ncn2)CC1`, the Potency was 9.96 µM (active). `Cc1cc(C(=O)COC(=O)C23CC4CC(CC(O)(C4)C2)C3)c(C)n1C`: the Potency is 14.1 µM (active). Turning to `C(=C\c1nc2ccccc2s1)/c1ccc2c(c1)OCO2`, the Potency was 0.141 µM (active). Consider `CCCCCCC[C@@H](C/C=C/CCC(=O)N(C)C/C(=C/Cl)C/C(=C\C(=O)N1CC(OC)=CC1=O)OC)OC`, for which the Potency is 1.99 µM (active). Take `COc1cccc(NC(=O)CSc2nnc(-c3ccc(C)cc3)o2)c1`: the Potency was 14.1 µM (active). Take `Oc1ccc(/C=C/c2c(F)cccc2F)c2cccnc12`: the Potency is 9.96 µM (active). For `C=CCn1c(C)cc(C(=O)COC(=O)c2n[nH]c(=O)c3ccccc23)c1C`, the Potency was 2.81 µM (active). For the molecule `COc1ccc(C2CC(c3c(O)cc(C)oc3=O)=NCCS2)c(OC)c1` (stereo not given), the Potency was 11.2 µM (active). Regarding `O=C(CSc1nnc(-c2ccc(O)cc2)o1)Nc1ccccc1Br`, the Potency is 14.1 µM (active). Take `COc1cccc(NC(=O)COC(=O)c2sccc2C)c1`: the Potency is 11.2 µM (active). Turning to `COC(=O)Nc1nc2ccc(C(=O)c3cccs3)cc2[nH]1`, the Potency was 2.23 µM (active). Regarding `COc1ccc(/C=C2\Oc3ccccc3C2=O)cc1`, the Potency is 0.996 µM (active). Still for that read-out and setting: in the case of `COc1ccccc1NC(=O)CSc1nnc(-c2ccccc2)o1` it was 2.5 µM (active).

As for `Cc1ccccc1NC(=O)CSc1nc2ccccc2o1`, the “activation” value is 23.9%.

Take `CCOC(=O)N1CCN(C(=O)CSCC(=O)Nc2nc(-c3ccc(-c4ccccc4)cc3)cs2)CC1`: the Potency entry is “inactive”. For the molecule `c1ccc(-c2cc3cc4c(cc3cn2)OCO4)cc1`, the Potency is 2.81 µM (active). Consider `COc1ccc(-c2cnc(-c3cccnc3)o2)cc1`, for which the Potency is 15.8 µM (active). Take `O=C(COc1ccccc1F)Nc1ccc(-c2nc3ccccc3s2)cc1`: the Potency was 5 µM (active). Still for that read-out and setting: in the case of `Cn1c2ccccc2c(=O)c2cc(NCCCN3CCOCC3)ccc21` it was 17.7 µM (active); in that of `Cc1ccc(-c2nnc(SCC(=O)Nc3ccccc3F)o2)cc1`, 115 nM (active) and 88.9 nM (active). Same read-out and setting: as for `CC(=O)c1cc(F)ccc1OCC(=O)Nc1ccc2c(c1)OCO2`, the figure is 6.28 µM (active); as for `CN(C)c1cccc(C(=O)NNC(=O)CN2C(=O)C3CC=CCC3C2=O)c1` (stereo not given), 7.91 µM (active).

`Cc1ccc(C(=O)Cn2c3c(sc2=N)CCCC3)cc1`: the Potency is 0.141 µM (active). As to `Cn1cccc1C(=O)Nc1ccc(N2CCOCC2)cc1`, the Potency was 7.05 µM (active).

`O=c1c2ccccc2oc2c1ccc1ccccc12`: the Potency was 15.8 µM (active). As for `N#C/C(=C\c1cccnc1)c1ccccn1`, the “activation” value is 15.8%.
